The campaign covered roughly 2,000 compounds. About 250 (12%) were called active. For the sample, actives were picked, then their nearest neighbours and some compounds at random. Values without a mark were called inactive. Cut-off read from the data, not from the text of the source: active = hERG blockade below about -20% or above about 20%; inactive = in between.
Molecular target: Voltage-gated inwardly rectifying potassium channel KCNH2 (Homo sapiens) (UniProt Q12809)
Assay: KCNH2 potassium channel function modulators, cell-based (AID 376);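 note: 0% = buffer alone and 100% = reference blocker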
Conditions: hERG-expressing cells, channel activity single-concentration screen; concentration not given here

Voltage-gated inwardly rectifying potassium channel KCNH2 (Homo sapiens), sequence (Q12809 whole entry, looked up): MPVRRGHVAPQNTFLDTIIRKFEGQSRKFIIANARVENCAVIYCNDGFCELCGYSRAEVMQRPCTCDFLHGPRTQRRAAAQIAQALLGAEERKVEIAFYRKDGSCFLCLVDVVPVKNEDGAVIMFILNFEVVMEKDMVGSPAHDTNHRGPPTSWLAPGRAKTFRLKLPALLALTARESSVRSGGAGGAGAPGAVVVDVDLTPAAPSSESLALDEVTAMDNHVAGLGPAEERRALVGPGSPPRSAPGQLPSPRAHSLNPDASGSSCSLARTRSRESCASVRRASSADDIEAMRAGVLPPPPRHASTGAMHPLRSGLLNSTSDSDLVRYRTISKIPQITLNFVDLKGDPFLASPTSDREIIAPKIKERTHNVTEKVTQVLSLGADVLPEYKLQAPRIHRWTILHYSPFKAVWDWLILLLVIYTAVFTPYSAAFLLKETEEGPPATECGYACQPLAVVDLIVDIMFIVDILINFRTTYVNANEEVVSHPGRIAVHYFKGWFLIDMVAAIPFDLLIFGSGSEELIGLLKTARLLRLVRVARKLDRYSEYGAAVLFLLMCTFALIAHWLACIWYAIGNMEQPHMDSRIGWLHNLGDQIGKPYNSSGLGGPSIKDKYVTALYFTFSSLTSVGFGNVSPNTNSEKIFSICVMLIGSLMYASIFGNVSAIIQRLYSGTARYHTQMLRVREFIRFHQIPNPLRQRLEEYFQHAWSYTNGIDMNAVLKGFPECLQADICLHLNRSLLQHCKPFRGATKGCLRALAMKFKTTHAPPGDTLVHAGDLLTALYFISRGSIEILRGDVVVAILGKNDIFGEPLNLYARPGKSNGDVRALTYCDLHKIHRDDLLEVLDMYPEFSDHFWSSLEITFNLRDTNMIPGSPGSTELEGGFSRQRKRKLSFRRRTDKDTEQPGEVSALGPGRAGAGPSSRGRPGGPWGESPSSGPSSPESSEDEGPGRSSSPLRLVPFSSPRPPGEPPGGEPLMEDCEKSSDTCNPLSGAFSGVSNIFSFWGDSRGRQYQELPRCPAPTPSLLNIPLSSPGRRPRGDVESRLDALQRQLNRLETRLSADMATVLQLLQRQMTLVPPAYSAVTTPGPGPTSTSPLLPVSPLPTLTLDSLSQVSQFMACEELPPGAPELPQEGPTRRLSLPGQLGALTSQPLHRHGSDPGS

SMILES | hERG blockade
O=C(O)CSc1nnc2c3ccccc3c3ccccc3c2n1 | -2.16%
O=C1Nc2ccccc2C1=Nc1cccc2ncccc12 | -1.09%
CN(C)Cc1cc(Cl)c(O)c(CN(C)C)c1 | 1.1%
N=C(N)SCc1nc(-c2ccc(Cl)cc2)no1 | -25.1% (active)
O=C(O)CSc1ccccc1C(=O)O | -2.77%
O=C1c2ccccc2C(=O)N1c1ccc(Cc2ccc(N3C(=O)c4ccccc4C3=O)cc2)cc1 | -0.893%
CCCCSCc1nc2nc(Cl)c(Cl)nc2[nH]1 | -33.6% (active)
O=C(O)C(CCc1ccccn1)c1ccccc1 (stereo unspecified) | 5.69%
O=C(O)c1ccc(NS(=O)(=O)Cc2ccccc2)cc1 | 7.65%
CC(C)=CCNc1ncnc2nc[nH]c12 | -6.5%
CC(C(=O)O)C(=Cc1ccc2c(c1)OCO2)C(=O)O (stereo unspecified) | 0.849%
c1ccc(CCc2cccnc2)nc1 | 5.71%
CC1CCC2(C(=O)O)CCC3(C)C(=CCC4C5(C)CC(O)C(O)C(C)(CO)C5C(O)CC43C)C2C1C (stereo unspecified) | 17.2%
Clc1ccc(-c2noc(CN3CCCCC3)n2)cc1 | -11.3%
c1cncc(CSc2ncnc3nc[nH]c23)c1 | -11.9%
CCC(C)(C)c1ccc(Oc2cccc(C(=O)O)c2)cc1 | -10.7%
N#CC(=NCCO)C1=C(O)c2ccccc2C1=O | -3.02%
O=[N+]([O-])c1ccc2c(c1)Cc1cc(N=Cc3ccc4c(c3)OCO4)ccc1-2 | -2.54%
CN(C)CN1C(=O)SC(=C2C(=O)N(CN(C)C)c3ccccc32)C1=O | -4.39%
Cc1nc2sc3c(c2c(=O)[nH]1)CCCC3 | -7.98%
CN1CCCCC1CCN1CCCCC1 (stereo unspecified) | 1.07%
Nc1n[nH]c2ccccc12 | 0.624%

SMILES | hERG blockade
CCN(Cc1cc(Cl)cc(C)c1O)Cc1c(O)ccc2ccccc12 | 13%
O=c1ccnc(SCc2ccc(Cl)cc2)[nH]1 | -3.26%
O=[N+]([O-])c1cc(Cl)cc2c1nc(NCCO)c1ccccc12 | 38% (active)
O=C(O)c1ccc(CNCc2ccccc2)cc1 | -8.86%
Cc1cc2cc3c(=O)[nH]c(=O)[nH]c3nc2cc1C | -26% (active)
Cc1ccc(S(=O)(=O)NC(CN)C(=O)O)cc1 (stereo unspecified) | 4.41%
O=C(O)CN(CCN(CC(=O)O)CC(=O)O)CC(=O)O.[Mn+2] | -6.49%
N#CC(=CNc1ccccn1)C(=O)c1ccco1 | -1.1%
Nc1ccc(N=Nc2c(S(=O)(=O)O)cc3ccccc3c2S(=O)(=O)O)cc1 | 5.01%
OC1CC2CCC(C1)N2CCCN1c2ccccc2Sc2ccc(Cl)cc21 (stereo unspecified) | 89.8% (active)
CC(=O)C=NCC(=O)O | -0.567%
NC(Cc1ccccc1)(C(=O)O)C(=O)O | -3.15%
O=C1c2ccccc2-c2cc([N+](=O)[O-])c([N+](=O)[O-])cc21 | 77.8% (active)
O=C(O)CSc1ccc([N+](=O)[O-])cc1[N+](=O)[O-] | 2.18%
O=C(O)C(C1NCCS1)N1Cc2ccccc2C1 (stereo unspecified) | -7.98%
CC(CCc1nc2ccccc2s1)(c1ccc(O)cc1)c1ccc(O)cc1 | 24% (active)
NS(=O)(=O)c1ccc(NCc2cnc3ccccc3n2)cc1 | -7.4%
Cn1c(=O)c2c(nc(C(=N)SCC(=O)O)n2C)n(C)c1=O | 13.2%
Cc1cn(C2CC(N=[N+]=[N-])C(CO)O2)c(=O)[nH]c1=O (stereo unspecified) | 9.12%
Cc1cc(N2CCOCC2)nc2ccc(Cc3ccc4nc(N5CCOCC5)cc(C)c4c3)cc12 | 42.1% (active)
OCCN(CCO)c1ncnc2nc[nH]c12 | 9.05%
CCOC(=O)c1cnc(N(C)C)nc1SC(=N)N | 12.8%

SMILES | hERG blockade
CN(C)CCC=C1c2ccccc2C=Cc2ccccc21 | 15.1%
Nc1ncnc2c1ncn2C1OC(C(=O)OCCO)C(O)C1O (stereo unspecified) | 1.37%
C=C(C)COc1ccc2c(c1)CCC1C2CCC2(C)C(=O)C(=NO)CC12 (stereo unspecified) | 0.877%
CC(C)Cn1cnc2c(SCc3ccccn3)nc(N)nc21 | -2.95%
CC(=N[N-]C(=[SH+])SCc1ccccc1)c1ccccn1.[Cl][Cu] | 3.22%
Cc1cc(Cc2c(C)c(C)c(Cc3cc(C)cc(C(C)(C)C)c3O)c(C)c2C)c(O)c(C(C)(C)C)c1 | 1.65%
Clc1ccccc1NN(Cc1ccccn1)c1ccccc1Cl | 7.97%
COc1ccc(CC2C(=O)NC(C)C(=O)N(C)C3Cc4ccc(cc4)Oc4cc(ccc4O)CC(C(=O)NC(C)C(=O)NC(C)C(=O)N2C)N(C)C3=O)cc1 (stereo unspecified) | 4.92%
c1cc(-c2sc(-c3ccncc3)c(-c3ccncc3)c2-c2ccncc2)ccn1 | 22.4% (active)
CN(N=O)c1ccc(C=Cc2ccnc3ccccc23)cc1 | 18.7%
CC(CCC(=O)O)C1CCC2C3CCC4CC(O)CCC4(C)C3CC(O)C12C (stereo unspecified) | 2.74%
CC(O)(c1ccccc1)c1nccc2ccccc12 (stereo unspecified) | 0.101%
Cc1cc(N)c2cc(NC(=O)Nc3ccc4nc(C)cc(N)c4c3)ccc2n1 | 1.21%
CN1C2CCC1CC(OC(c1ccccc1)c1ccccc1)C2 (stereo unspecified) | 44.2% (active)
O=C(O)C1CC2(C1)CC(C(=O)O)C2 (stereo unspecified) | -11.8%
CC1(C)N=C(N)N=C(N)N1CCCCc1ccccc1 | -14.1%
O=C(O)c1ccc(C(=O)O)c2c(C(=O)O)ccc(C(=O)O)c12 | -5.21%
Nc1nc(SCc2ccccc2[N+](=O)[O-])c2[nH]cnc2n1 | -11.5%
CC(=NNc1nc(C)cc(=O)[nH]1)C(=O)O | -18.5%
CCC(CN(C)C)C(=O)c1ccco1 (stereo unspecified) | 5.17%
O=C(CCN1CCOCC1)Nc1ccc(F)cc1F | 4.1%
COc1cc2c3cc1Oc1cc(ccc1O)CC1c4c(cc(OC)c(O)c4Oc4ccc(cc4)CC3[N+](C)(C)CC2)CC[N+]1(C)C (stereo unspecified) | 11.2%

SMILES | hERG blockade
NCOC(=O)Cc1ccc(Br)cc1 | -16.9%
COc1cc(C)cc2c(-c3c(O)cc(O)c4c3CC(C)NC4C)cc(-c3cc(-c4c(O)cc(O)c5c4CC(C)NC5C)c4cc(C)cc(OC)c4c3O)c(O)c12 (stereo unspecified) | 22.2% (active)
CCCC1c2c(ccc3ccccc23)Oc2ccc3ccccc3c21 | 16.8%
COC(=O)C1C(O)CCC2CN3CCc4c([nH]c5ccccc45)C3CC21 (stereo unspecified) | 42.5% (active)
O=C(O)CCc1nc(-c2ccccc2)c(-c2ccccc2)o1 | 1.96%
O=c1c[n+](CCCC[n+]2cc(=O)o[nH]2)[nH]o1 | -2.64%
N=C(N)C(N=Nc1ccccc1)C(=N)N (stereo unspecified) | 14.2%
C=CCSc1nc2ccccc2c(=O)n1Cc1ccco1 | 3.62%
O=C(O)Cc1[nH]cnc1C(=O)O | -3.29%
O=c1[nH]c(=S)[nH]c(-c2ccccc2)c1Cc1c(O)ccc2ccccc12 | -0.358%
[N-]=[N+]=NC1C(O)C(CO)OC1n1cnc2c(N)ncnc21 (stereo unspecified) | -1.39%
c1ccc(C(CCN2CCCC2)c2ccccn2)cc1 (stereo unspecified) | 3.48%
O=c1c2ccccc2sc2c(CO)ccc(NCCN3CCCCC3)c12 | 46% (active)
Cc1c(Cl)c(S(N)(=O)=O)cc(S(N)(=O)=O)c1NC(=O)c1ccc(Cl)cc1 | 12.5%
O=C(O)CC(Cc1ccccc1)C(=O)O (stereo unspecified) | 6.37%
CC(=O)Nc1ccc2c(c1)C(=Nc1ccc(C(=O)O)cc1)c1ccccc1-2 | 19.5%
C[N+]1(C)CCOC(O)(c2ccccc2)C1 (stereo unspecified) | 17.7%
C1CCN(CCC2CCCCN2)CC1 (stereo unspecified) | -0.957%
N=C(N)SCc1cccc(-c2nc3ccccc3c(=O)o2)c1 | -5.77%
O=C(c1cc(Br)ccc1O)c1cc(Br)ccc1O | -0.498%
NC(=O)CS(=O)CC(N)C(=O)O (stereo unspecified) | 5.23%
CN(C)CCCC1c2ccccc2Oc2ccc(C(F)(F)F)cc21 (stereo unspecified) | 32.9% (active)

SMILES | hERG blockade
C[N+]1(Cc2ccc(Cl)c(Cl)c2)CCCC1c1ccc[n+](Cc2ccc(Cl)c(Cl)c2)c1 (stereo unspecified) | 16.1%
O=S(=O)(O)c1cc(N=Nc2cccc3ccccc23)c(O)c2ncccc12 | 10.6%
CC(C)C1=CC23CCC4C(C)(C(=O)O)CCCC4(C)C2CC1C(C(=O)O)C3C(=O)O (stereo unspecified) | 6.18%
COc1ccc2cc1Oc1ccc(cc1)CC1c3c(cc(OC)c4c3Oc3cc5c(cc3O4)CCNC5C2)CCN1C (stereo unspecified) | 79.4% (active)
COc1ccc(CC(O)CN2CCOCC2)cc1 (stereo unspecified) | -3.36%
O=C(c1ccccc1)C(Nc1ccc2ccccc2c1)c1ccccc1 (stereo unspecified) | 25.3% (active)
CN(C)c1ccc(C(=C2C=CC(=[N+](C)C)C=C2)c2ccccc2)cc1 | 40.6% (active)
CN(C)CCCN1c2ccccc2Sc2cnccc21 | 73.5% (active)
c1ccc(-c2cnc(-c3ccc(-c4ncc(-c5ccccc5)o4)cc3)o2)cc1 | -6.76%
CC(=O)CC(=O)Nc1ccc2ccccc2c1 | 2.34%
NC(=[SH+])[N-]N=Cc1ccccn1.O=S(=O)([O-])O.[Fe] | 8.22%
COc1ccc2nc3cc(Cl)ccc3c(Nc3ccc(O)c(CN4CCN(C)CC4)c3)c2c1 | 61.7% (active)
CC1CC2C3CCC4=CC(=O)C=CC4(C)C3(F)C(O)CC2(C)C1(O)C(=O)COP(=O)(O)O (stereo unspecified) | -1.33%
N=c1sc2ccccc2n1CCS (tested in a mixture with another compound) | 5.15%
Cc1ccc(C(=N)c2ccccc2Cc2cccc3ccccc23)c2ccccc12 | -5.31%
Nc1nc(Cl)cc(NCCO)n1 | -8.52%
Cc1ccnc(NS(=O)(=O)c2ccc(N=[N+]=[N-])cc2)n1 | 8.12%
O=C(O)CCCCn1cnc2c(=S)nc[nH]c21 | 6.53%
